# Records with an inconclusive call do not appear. Entries that show only a call come without a potency. A number with no mark means an inactive call. The source made the active and inactive calls. Calls come from the whole dose curve; as a rule, active = well fitted curve in the direction sought with a large enough effect in the repeat runs; inconclusive = weak or mixed curves; inactive = no such curve, though single readings can be large; an effect the other way counts as inactive or inconclusive.
# Experiments:
# [1] = molecular target: Cytochrome P450 2C9 (Homo sapiens) (UniProt P11712); assay: Cytochrome P450 Family 2 Subfamily C Member 9 (CYP2C9) small molecule antagonists: luciferase reporter qHTS assay (AID 1671198); for activity change, negative = inhibition: series mostly up to about 120 µM
# Cytochrome P450 2C9 (Homo sapiens), sequence (P11712 whole entry, looked up): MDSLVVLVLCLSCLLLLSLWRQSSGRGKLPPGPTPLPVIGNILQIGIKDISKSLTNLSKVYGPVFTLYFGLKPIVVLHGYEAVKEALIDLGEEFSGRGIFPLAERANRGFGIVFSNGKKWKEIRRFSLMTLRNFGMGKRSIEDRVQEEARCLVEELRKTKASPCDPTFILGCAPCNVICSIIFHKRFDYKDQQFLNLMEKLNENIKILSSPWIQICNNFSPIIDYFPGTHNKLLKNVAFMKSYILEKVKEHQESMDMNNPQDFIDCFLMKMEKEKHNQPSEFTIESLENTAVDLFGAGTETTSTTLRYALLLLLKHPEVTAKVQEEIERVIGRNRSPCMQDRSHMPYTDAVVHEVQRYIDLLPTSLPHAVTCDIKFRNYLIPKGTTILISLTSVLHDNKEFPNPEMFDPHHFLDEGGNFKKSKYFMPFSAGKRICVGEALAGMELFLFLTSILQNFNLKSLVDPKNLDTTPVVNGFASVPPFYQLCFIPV
# How it was run: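 Enzyme-substrate mix preincubated with compound 10 min at room temperature; reaction started with NADPH regeneration solution, 1 h 37C. Luminescent luciferin product read after 20 min detection reagent.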
# [2] = molecular target: Cytochrome P450 1A2 (Homo sapiens) (UniProt P05177); assay: Cytochrome P450 Family 1 Subfamily A Member 2 (CYP1A2) small molecule antagonists: luciferase reporter qHTS assay (AID 1671199); for activity change, negative = inhibition: series mostly up to about 120 µM
# Cytochrome P450 1A2 (Homo sapiens), sequence (P05177 whole entry, looked up): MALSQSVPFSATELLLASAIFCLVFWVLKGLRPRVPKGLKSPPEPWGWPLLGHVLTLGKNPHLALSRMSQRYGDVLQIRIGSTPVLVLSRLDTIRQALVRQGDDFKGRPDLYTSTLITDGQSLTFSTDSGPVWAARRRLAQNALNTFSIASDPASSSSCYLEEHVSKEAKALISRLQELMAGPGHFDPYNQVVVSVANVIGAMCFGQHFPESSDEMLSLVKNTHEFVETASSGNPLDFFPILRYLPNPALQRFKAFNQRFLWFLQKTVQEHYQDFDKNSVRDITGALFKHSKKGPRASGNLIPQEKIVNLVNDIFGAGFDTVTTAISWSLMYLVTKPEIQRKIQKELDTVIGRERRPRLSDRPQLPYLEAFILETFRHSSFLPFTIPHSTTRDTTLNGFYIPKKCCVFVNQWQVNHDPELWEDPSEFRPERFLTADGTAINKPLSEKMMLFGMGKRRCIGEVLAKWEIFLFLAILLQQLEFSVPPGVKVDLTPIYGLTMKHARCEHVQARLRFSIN
# How it was run: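 Quantitative high-throughput format using the P450-Glo CYP1A2 system. Reaction initiated by NADPH regeneration solution, 1 h at room temperature, then stopped with detection reagent; luminescence measured 20 min later.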
# [3] = molecular target: Voltage-gated inwardly rectifying potassium channel KCNH2 (Homo sapiens) (UniProt Q12809); assay: Human Ether-a-go-go-Related Gene (hERG) channel small molecule antagonists: fluorescence cell-based qHTS assay (AID 1671200); for activity change, negative = inhibition: series mostly up to about 77 µM
# Voltage-gated inwardly rectifying potassium channel KCNH2 (Homo sapiens), sequence (Q12809 whole entry, looked up): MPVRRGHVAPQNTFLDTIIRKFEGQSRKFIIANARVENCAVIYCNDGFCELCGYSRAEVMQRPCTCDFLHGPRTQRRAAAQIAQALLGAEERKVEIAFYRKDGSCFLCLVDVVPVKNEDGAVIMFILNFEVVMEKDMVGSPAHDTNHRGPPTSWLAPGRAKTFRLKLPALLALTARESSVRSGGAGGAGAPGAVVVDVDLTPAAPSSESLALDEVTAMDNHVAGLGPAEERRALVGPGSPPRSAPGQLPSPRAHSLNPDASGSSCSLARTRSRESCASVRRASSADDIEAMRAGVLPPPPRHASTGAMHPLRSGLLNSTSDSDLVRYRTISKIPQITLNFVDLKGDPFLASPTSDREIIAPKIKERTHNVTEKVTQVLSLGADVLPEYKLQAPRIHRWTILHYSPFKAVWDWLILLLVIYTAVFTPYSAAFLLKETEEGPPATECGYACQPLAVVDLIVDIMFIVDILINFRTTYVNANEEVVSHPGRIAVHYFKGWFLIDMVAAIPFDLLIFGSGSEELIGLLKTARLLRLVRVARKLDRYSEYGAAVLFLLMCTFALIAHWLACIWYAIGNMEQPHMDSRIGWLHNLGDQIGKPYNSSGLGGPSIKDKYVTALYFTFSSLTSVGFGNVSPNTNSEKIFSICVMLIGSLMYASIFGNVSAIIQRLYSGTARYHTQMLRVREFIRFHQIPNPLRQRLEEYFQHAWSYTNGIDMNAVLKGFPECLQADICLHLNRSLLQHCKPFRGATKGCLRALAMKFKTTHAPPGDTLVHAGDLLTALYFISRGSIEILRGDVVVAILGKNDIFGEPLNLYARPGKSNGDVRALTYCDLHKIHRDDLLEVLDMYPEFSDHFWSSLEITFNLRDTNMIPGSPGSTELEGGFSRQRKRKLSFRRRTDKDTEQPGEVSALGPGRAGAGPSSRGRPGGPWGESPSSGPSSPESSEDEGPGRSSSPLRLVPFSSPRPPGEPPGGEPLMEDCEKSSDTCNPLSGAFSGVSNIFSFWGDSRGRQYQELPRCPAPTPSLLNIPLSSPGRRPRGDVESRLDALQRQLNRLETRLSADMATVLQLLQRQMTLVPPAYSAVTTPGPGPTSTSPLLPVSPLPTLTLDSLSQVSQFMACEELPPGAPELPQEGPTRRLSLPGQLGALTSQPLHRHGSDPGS
# How it was run: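 Thallium flux as potassium surrogate: FluxOR II dye loaded 1 h at room temperature into hERG-expressing U2OS cells, then stimulus buffer added after 10 min. Kinetic 480 nm excitation/540 nm emission read, 2 min.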
# [4] = molecular target: Cytochrome P450 3A4 (Homo sapiens) (UniProt P08684); assay: Cytochrome P450 Family 3 Subfamily A Member 4 (CYP3A4) small molecule antagonists: luciferase reporter qHTS assay (AID 1671201); for activity change, negative = inhibition: series mostly up to about 120 µM
# Cytochrome P450 3A4 (Homo sapiens), sequence (P08684 whole entry, looked up): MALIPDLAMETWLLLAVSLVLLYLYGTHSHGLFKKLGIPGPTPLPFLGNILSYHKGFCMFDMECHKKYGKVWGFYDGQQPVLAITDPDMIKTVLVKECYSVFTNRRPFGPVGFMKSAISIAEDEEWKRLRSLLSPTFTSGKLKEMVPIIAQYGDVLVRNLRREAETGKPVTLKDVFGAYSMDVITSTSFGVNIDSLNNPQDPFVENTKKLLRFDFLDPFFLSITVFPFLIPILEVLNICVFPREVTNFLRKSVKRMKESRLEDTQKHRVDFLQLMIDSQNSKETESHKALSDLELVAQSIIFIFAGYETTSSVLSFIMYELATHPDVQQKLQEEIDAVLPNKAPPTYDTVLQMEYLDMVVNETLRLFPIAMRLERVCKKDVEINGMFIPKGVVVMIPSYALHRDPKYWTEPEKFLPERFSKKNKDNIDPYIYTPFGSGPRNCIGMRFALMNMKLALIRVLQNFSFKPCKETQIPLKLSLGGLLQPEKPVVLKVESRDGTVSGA
# How it was run: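 Recombinant human CYP3A4 converts a proluciferin substrate to luciferin over 1 h at room temperature after NADPH regeneration solution is added (compound preincubated 10 min); detection reagent stops reaction, luminescence read 20 min later as relative units.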
# Note: nearly all actives have a fitted effect of over 50% in size.
# Potency is the fitted concentration of half-maximal effect.
compound,measurement,setting,value
CC(C)OC(=O)C(C)N(C(=O)c1ccccc1)c1ccc(F)c(Cl)c1 (stereo not drawn),Potency,[1],7.96 µM (active)
same,Potency,[2],63.3 µM (active)
same,Potency,[3],inactive
same,Potency,[4],89.4 µM (active)
Cc1oc(-c2ccccc2)nc1CCOc1cccc2c1ccn2CCC(=O)O,Potency,[1],22.4 µM (active)
same,Potency,[2],inactive
same,Potency,[4],inactive
O=C(OCCCCCCOC(=O)c1ccccc1)c1ccccc1,Potency,[1],7.96 µM (active)
same,Potency,[2],3.17 µM (active)
same,Potency,[3],inactive
same,Potency,[4],inactive
CC(C)(COC(=O)c1ccccc1)COC(=O)c1ccccc1,Potency,[1],6.33 µM (active)
same,Potency,[2],39.9 µM (active)
same,Potency,[4],inactive
CCOC(=O)C(F)(F)F,Potency,[1],inactive
same,Potency,[2],inactive
same,Potency,[3],inactive
same,Potency,[4],inactive
O=C1CCC(=O)O1,Potency,[1],inactive
same,Potency,[2],inactive
same,Potency,[3],inactive
same,Potency,[4],inactive
CCN(CC)CCOC(=O)C(Cc1cccc2ccccc12)CC1CCCO1 (stereo not drawn),Potency,[1],inactive
same,Potency,[3],9.52 µM (active)
COc1ccc(C)cc1[N+](=O)[O-],Potency,[1],inactive
same,Potency,[2],10.2 µM (active)
same,Potency,[3],inactive
same,Potency,[4],36.1 µM (active)
CCc1c(C(=O)NN2CCCCC2)nn(-c2ccc(Cl)cc2Cl)c1-c1ccc(Br)cc1,Potency,[1],8.94 µM (active)
same,Potency,[2],inactive
same,Potency,[4],inactive
CCCCCCCC#N,Potency,[1],inactive
same,Potency,[3],inactive
same,Potency,[4],inactive
Cc1[nH]c(C)c(Cl)c(=O)c1Cl,"activity change, negative = inhibition",[1],23.2% [at 23.6 µM]
same,Potency,[2],inactive
same,"activity change, negative = inhibition",[3],-0.502% [at 15.8 µM]
same,"activity change, negative = inhibition",[4],19.3% [at 23.6 µM]
O=[N+]([O-])c1ccc2[nH]ncc2c1,Potency,[1],inactive
same,Potency,[2],31.7 µM (active)
same,Potency,[3],inactive
same,Potency,[4],inactive
CCCCC(CC)COC(=O)CCCCCCCCC(=O)OCC(CC)CCCC (stereo not drawn),Potency,[1],inactive
same,Potency,[2],39.9 µM (active)
same,Potency,[3],inactive
same,Potency,[4],inactive
CC1OC(=O)C(C)OC1=O (stereo not drawn),Potency,[1],inactive
same,Potency,[2],inactive
same,Potency,[3],inactive
same,Potency,[4],inactive
C#C[C@]1(O)CC[C@H]2[C@@H]3CCc4cc(OC5CCCC5)ccc4[C@H]3CC[C@@]21C,Potency,[1],19.5 µM (active)
same,Potency,[3],inactive
C=CC1CC2C=CC1C2 (stereo not drawn),Potency,[1],inactive
same,Potency,[2],inactive
same,Potency,[4],inactive
Brc1c2ccccc2cc2ccccc12,Potency,[1],35.9 µM (active)
same,Potency,[2],0.639 µM (active)
same,Potency,[3],inactive
same,Potency,[4],18 µM (active)
Cc1cc(C(=O)O)ccc1[N+](=O)[O-],Potency,[1],inactive
same,Potency,[2],40 µM (active)
same,Potency,[3],inactive
same,Potency,[4],inactive
CC(=O)OC[C@H]1O[C@@H](n2ncc(=O)[nH]c2=O)[C@H](OC(C)=O)[C@@H]1OC(C)=O,Potency,[1],inactive
same,Potency,[2],inactive
same,Potency,[3],inactive
same,Potency,[4],inactive
COc1cc(Cl)c(OC)cc1N,Potency,[1],35.6 µM (active)
same,Potency,[2],5.03 µM (active)
same,Potency,[3],inactive
same,Potency,[4],31.7 µM (active)
CCN(CC)CCNc1ccc(CNC=O)c2sc3ccc(OC)cc3c(=O)c12,Potency,[1],31.7 µM (active)
same,Potency,[2],22.4 µM (active)
same,Potency,[3],inactive
same,Potency,[4],20 µM (active)
CCCCCCCC/C=C\CCCCCCCC(=O)OCC,Potency,[1],71 µM (active)
same,Potency,[3],inactive
CCO[C@H](Cc1ccc(OCCc2ccc(OS(C)(=O)=O)cc2)cc1)C(=O)O,Potency,[1],inactive
same,Potency,[2],inactive
same,Potency,[3],inactive
same,Potency,[4],inactive
O=S(=O)(Oc1ccc(Cl)cc1)c1ccccc1,Potency,[1],31.7 µM (active)
same,Potency,[2],5.64 µM (active)
same,Potency,[3],inactive
same,Potency,[4],inactive
CC(=O)c1ccc2c(c1)N(CCCN(C)C)c1ccccc1S2,Potency,[1],inactive
same,Potency,[2],11 µM (active)
same,Potency,[4],inactive
O=CC1CC=CCC1 (stereo not drawn),Potency,[1],inactive
same,Potency,[3],inactive
O=C(O)C1(C(=O)Nc2ccc(Cl)cc2Cl)CC1,Potency,[1],15.9 µM (active)
same,Potency,[2],39.9 µM (active)
same,Potency,[4],inactive
CCCCCCCCCCCc1ccccc1,Potency,[1],inactive
same,Potency,[2],inactive
same,Potency,[4],inactive
COCCCN1CCC(NC(=O)c2cc(Cl)c(N)c3c2OCC3)CC1,Potency,[1],3.09 µM (active)
same,Potency,[2],inactive
same,Potency,[3],inactive
same,Potency,[4],inactive
CN1Cc2cc(C(=O)N3CCC(C4CCNCC4)CC3)ccc2NC(CC(=O)O)C1=O (stereo not drawn),Potency,[1],inactive
same,Potency,[2],inactive
same,Potency,[4],inactive
